The values that follow come from PubChem BioAssay AID2533 (National Center for Advancing Translational Sciences (NCATS), 2010).

Inconclusive results are not listed. The source made the active and inactive calls. Calls come from the whole dose curve; as a rule, active = well fitted activation curve with a large enough effect; inconclusive = small, poorly fitted or top-dose-only effect; inactive = flat fitted curve, though single readings scatter.
Potency is the fitted concentration of half-maximal effect.

Sequence of Pyruvate kinase PKM (Homo sapiens) (P14618 whole entry, looked up, canonical isoform): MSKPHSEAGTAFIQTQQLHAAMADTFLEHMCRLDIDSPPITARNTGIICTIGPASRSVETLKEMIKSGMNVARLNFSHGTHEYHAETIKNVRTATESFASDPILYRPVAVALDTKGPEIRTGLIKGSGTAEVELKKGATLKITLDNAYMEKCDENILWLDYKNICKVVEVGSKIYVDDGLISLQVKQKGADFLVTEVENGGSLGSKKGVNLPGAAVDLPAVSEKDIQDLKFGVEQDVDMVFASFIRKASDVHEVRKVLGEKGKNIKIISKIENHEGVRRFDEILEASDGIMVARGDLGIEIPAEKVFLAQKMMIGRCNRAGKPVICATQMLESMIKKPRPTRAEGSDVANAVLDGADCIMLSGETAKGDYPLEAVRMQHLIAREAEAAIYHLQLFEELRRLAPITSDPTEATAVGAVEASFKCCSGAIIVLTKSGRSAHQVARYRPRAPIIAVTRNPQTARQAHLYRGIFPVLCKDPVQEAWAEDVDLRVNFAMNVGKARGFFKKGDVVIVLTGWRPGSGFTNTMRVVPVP

In the assay the target is Pyruvate kinase PKM (Homo sapiens) (UniProt P14618). Kind of assay: Confirmation Concentration-Response Assay for Activators of Human Muscle isoform 2 Pyruvate Kinase: for Probe SAR. For activity change, positive = activation: % of control where 0% means no effect. Note: nearly all actives have a fitted effect of over 60% in size. The settings on record: purified PKM2, ATP generation, Kinase-Glo luminescence; series mostly up to 57.5 µM; activity change, positive = activation: at the top concentration. An outline of the steps:
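ATP generation was detected by luciferase-coupled luminescence (Kinase-Glo). The reaction ran for 1 hour at room temperature with 0.1 mM ADP, 0.5 mM PEP and 0.1 nM purified hPK-M2 in 50 mM imidazole, pH 7.2, with 7 mM MgCl2. The enzyme was set at intermediate activity so activators could be detected.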
A general note: In Kinase-Glo more light means more ATP remaining.
For `Nc1cccc(S(=O)(=O)N2CCN(S(=O)(=O)c3ccc4c(c3)OCCO4)CC2)c1`, the Potency is 0.0919 µM (active).

As to `O=C1CCc2cc(S(=O)(=O)Nc3ccc4ncccc4c3)ccc2N1`, the “activity change, positive = activation” value is 21% (inactive).

Take `Cc1ccc2nc(-c3ccc(C)o3)c(Nc3ccc4c(c3)OCO4)n2c1`: the “activity change, positive = activation” value was 29.7% (inactive).

On to `O=C1c2ccccc2C(=O)N1c1ccc2ccccc2n1`, for which the “activity change, positive = activation” value was 3.11% (inactive).

For the compound `COc1ccccc1NS(=O)(=O)c1ccc2c(c1)CCC(=O)N2`, the Potency was 20.6 µM (active).

Take `Cc1ccc(Nc2c(-c3ccc(C)s3)nc3ccccn23)cc1`: the Potency was 14.6 µM (active).

Consider `Cc1ccc(-c2nc3ccc(Cl)cn3c2Nc2ccccc2)o1`, for which the “activity change, positive = activation” value is 18.9% (inactive).

As for `O=C1CCc2cc(S(=O)(=O)Nc3ccccc3-c3ccccc3)ccc2N1`, the “activity change, positive = activation” value is 16.8% (inactive).

As to `COc1ccc(-c2nc3ccccn3c2Nc2ccccc2C)cc1`, the Potency is 14.6 µM (active).

In the case of `O=C1c2ccccc2C(=O)N1c1cccc(O)c1`, the “activity change, positive = activation” value was 9.55% (inactive).

For the compound `Cc1ccc(C)c(O)c1`, the “activity change, positive = activation” value is 1.47% (inactive).

As to `COc1cc(F)c(S(=O)(=O)N2CCN(S(=O)(=O)c3cccc(N)c3)CC2)c(F)c1`, the Potency was 0.0231 µM (active).

Turning to `Cc1ccc(C)c(OC2=NS(=O)(=O)c3ccccc32)c1`, the “activity change, positive = activation” value is 2.92% (inactive).

`Cc1ccc(NS(=O)(=O)c2ccc(F)cc2)cc1C`: the Potency was 25.9 µM (active).

As to `O=C1c2ccccc2C(=O)N1c1ccc(Cl)cc1`, the “activity change, positive = activation” value is 7.81% (inactive).

With `CC(=O)Nc1ccc(S(=O)(=O)N2CCN(S(=O)(=O)c3ccc4c(c3)OCCO4)CC2)cc1`, the Potency was 1.63 µM (active).

For the compound `Cc1ccccc1NS(=O)(=O)c1ccc2c(c1)CCC(=O)N2`, the Potency was 11.6 µM (active).

Turning to `O=C1c2ccccc2C(=O)N1c1cccc2ncccc12`, the “activity change, positive = activation” value is 3.32% (inactive).

For `O=S1(=O)N=C(Oc2ccc(-c3ccccc3)cc2)c2ccccc21`, the “activity change, positive = activation” value is -3.1% (inactive).
